The entries come from a sample that favours hits as a whole.
miR-122 inh – miR-122 suppressors via Renilla sensor increase, primary screen, cell-based, Huh7 psiCHECK-miR122, Renilla luciferase, single point. 48 h. 0.14% of 340,000 active. activation, % at 12.5 µM;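 active means mean activation of 30% or more, with every replicate also reaching 30%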;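 further: 0% = median of neutral control wells and 100% = median of positive control wells; higher luciferase signal means stronger suppression of miR-122 activity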
* = called active by the depositor.

SMILES	miR-122 inh
CCC(=O)Nc1ccc2c(c1)OC[C@@H](C)N(C(=O)c1ccncc1)C[C@@H](C)[C@H](OC)CN(C)C2=O	1.5
C[C@H]1CN([C@@H](C)CO)C(=O)c2cc(-c3ccccc3F)cnc2O[C@@H]1CN(C)Cc1ccccc1F	6.7
O=C(C1CCCCC1)N1C[C@@H]2[C@H](c3ccccc31)[C@H](CO)N2Cc1ccccc1Cl	40.0*
Cc1cc(C(C)(C)C)cc(S(=O)(=O)NCCc2ccncc2)c1C	44.1*
C[C@@H]1CN([C@@H](C)CO)S(=O)(=O)c2ccc(C#Cc3ccncc3)cc2O[C@H]1CN(C)C(=O)C1CCCCC1	6.6
COCC(=O)N(C)C[C@@H]1Oc2cc(-c3ccccc3)ccc2S(=O)(=O)N([C@@H](C)CO)C[C@H]1C	4.5
Cc1ccc(-c2cnc3c(c2)C(=O)N([C@H](C)CO)C[C@H](C)[C@@H](CN(C)C(=O)Cc2ccncc2)O3)cc1	-3.2
CCCC#Cc1cnc2c(c1)C(=O)N([C@@H](C)CO)C[C@@H](C)[C@H](CN(C)C(=O)C1CC1)O2	-0.4
C[C@@H]1CN([C@H](C)CO)C(=O)c2cc(-c3cncnc3)cnc2O[C@H]1CN(C)Cc1ccncc1	1.9
CO[C@H]1CN(C)C(=O)c2cc(NC(=O)Nc3ccccc3)ccc2OC[C@H](C)NC[C@@H]1C	0.5
COc1ccccc1-c1ccc2c(c1)O[C@@H](CN(C)S(=O)(=O)c1ccccc1)[C@H](C)CN([C@H](C)CO)S2(=O)=O	-8.7
COCC(=O)N(C)C[C@H]1Oc2cc(-c3ccc(C#N)cc3)ccc2S(=O)(=O)N([C@@H](C)CO)C[C@H]1C	50.8*
CCOc1ccc(S(=O)(=O)Nc2cccc(Cl)c2)cc1	-90.2
Cc1ccc(CN2CCSc3ccc(C(=O)NCc4ccco4)cc32)cc1	-99.5
Cc1cc(C)c(C)c(S(=O)(=O)NCc2ccncc2)c1C	-122.1
Clc1ccc2c(N/N=C/c3ccccc3Br)ccnc2c1	58.8*
C[C@H]1CN([C@@H](C)CO)C(=O)c2cc(-c3cccnc3)cnc2O[C@@H]1CN(C)Cc1ccc(Oc2ccccc2)cc1	6.2
O=C(Nc1ccc(OC(F)F)cc1)Nc1cccc(C(F)(F)F)c1	44.1*
CO[C@H]1CN(C)C(=O)c2cc(NC(=O)NC(C)C)ccc2OC[C@H](C)N(C(=O)NC(C)C)C[C@@H]1C	-4.6
C[C@H](CO)N1C[C@H](C)[C@@H](CN(C)C(=O)CN2CCOCC2)Oc2cc(C#Cc3cccc(F)c3)ccc2S1(=O)=O	3.0
COc1ccc(N2CCc3c(C)nc4c(OC)cc(OC)cc4c32)c(OC)c1	46.9*
CC(C)CC#Cc1cnc2c(c1)C(=O)N([C@@H](C)CO)C[C@@H](C)[C@@H](CN(C)C(=O)Nc1cccc(F)c1)O2	0.3
O=C(Cc1ccccc1)N1C[C@H]2[C@@H](c3ccccc31)[C@@H](CO)N2C(=O)C1CCCCC1	-200.0
C[C@@H]1CN([C@@H](C)CO)S(=O)(=O)c2ccc(Br)cc2O[C@H]1CN(C)Cc1cccc(F)c1	6.8
Cc1ccccc1-c1cnc2c(c1)C(=O)N([C@H](C)CO)C[C@@H](C)[C@H](CN(C)Cc1ccccc1F)O2	-121.2
SMILES	miR-122 inh
CCCc1ccc(S(=O)(=O)NCCc2ccncc2)cc1	36.1*
C[C@H]1CN([C@@H](C)CO)C(=O)c2cc(-c3cccc(C(=O)N(C)C)c3)cnc2O[C@@H]1CN(C)C(=O)Cc1ccccn1	-3.3
O=C(C1CC1)N1C[C@H]2[C@@H](c3ccccc31)[C@H](CO)N2C(=O)c1ccccc1F	33.3*
COc1ccc(C#Cc2cnc3c(c2)C(=O)N([C@H](C)CO)C[C@@H](C)[C@H](CN(C)CC2CCCC2)O3)cc1	-13.6
COc1ccc(S(=O)(=O)Nc2cc3c4c(oc3c3ccccc23)CCCC4=O)cc1	-127.5
C[C@@H]1CN([C@H](C)CO)C(=O)c2cc(-c3cccc(F)c3)cnc2O[C@H]1CN(C)Cc1ccncc1	5.5
C[C@@H]1CN([C@H](C)CO)C(=O)c2cc(-c3cccnc3)cnc2O[C@@H]1CN(C)S(C)(=O)=O	-3.9
C[C@H]1CN([C@@H](C)CO)C(=O)c2cc(/C=C/c3ccccc3)cnc2O[C@@H]1CN(C)Cc1ccccc1F	6.8
CC(=O)Nc1ccc(S(=O)(=O)NCCc2ccc(S(N)(=O)=O)cc2)cc1	-225.6
Cc1ccc(-c2cnc3c(c2)C(=O)N([C@@H](C)CO)C[C@H](C)[C@@H](CN(C)C(=O)c2ccncc2)O3)cc1	0.0
COc1ccc(NC(=O)Nc2ccc3c(c2)OC[C@H](C)NC[C@@H](C)[C@@H](OC)CN(C)C3=O)cc1	-1.6
C[C@H]1CN([C@@H](C)CO)C(=O)c2cc(Br)cnc2O[C@@H]1CN(C)Cc1cccc(F)c1	-0.1
COc1cccc(NC(=O)N(C)C[C@H]2Oc3ncc(C#Cc4cccnc4)cc3C(=O)N([C@@H](C)CO)C[C@@H]2C)c1	5.0
CN1C(=O)c2cc(NC(=O)c3cccc(F)c3)ccc2OC[C@H]2O[C@@H](CC(=O)O)CC[C@H]21	53.3*
C[C@@H]1CN([C@@H](C)CO)S(=O)(=O)c2ccc(-c3ccc(F)cc3)cc2O[C@H]1CN(C)C(=O)C1CCOCC1	-1.1
C[C@@H]1CN([C@@H](C)CO)S(=O)(=O)c2ccc(C#CC3CC3)cc2O[C@H]1CN(C)Cc1ccccn1	-0.2
